Source: PubChem (Broad Institute)
Hedgehog inh: blocks Sonic Hedgehog signaling. 2.1% of 22,000 active. Shh-LIGHT2 Gli-luciferase reporter, 30 h. inhibition, % (concentration not given with the values);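 active = mean inhibition across valid replicates above about 65%, limit read from the data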;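 also: pathway switched on by Shh-conditioned medium diluted 1 in 25 in low serum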
YB-1 expression: YB-1 expression inhibition. U2OS, qRT-PCR YB-1 vs CDIP delta delta Cp, 16 h; active compounds read high; zero = DMSO, each unit about twofold. delta delta Cp (YB-1 minus CDIP) (concentration not given with the values). AID 434959. 0.37% of 30,000 active;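 active = delta delta Cp rounded down to an integer at or above 3, about 3 SD of DMSO wells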;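 also: higher means less YB-1 transcript or more CDIP transcript relative to DMSO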
MITF inh: MITF inhibition. TRPM1 promoter luciferase, luminescence, 24 h. inhibition, % (no concentration beside the values). 0.28% of 37,000 active. AID 2240; in the data active = inhibition above about 85%;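 also: human melanocyte line stably carrying TRPM1 promoter luciferase reporter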
PD-1 reverse act: reversal of PD-1 mediated T-cell inhibition. primary human CD4 T cells, PD-L1 beads, CellTiter-Glo 96 h. activation, % (concentration not given with the values). 29,000 tested, under 10 active; call rule not given here;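 also: 0% = median vehicle wells and 100% = positive control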
The depositor's hits bear a star; / = no result shown; ! = repeats disagree. This excerpt belongs to a sample that is enriched for hits.

SMILES | Hedgehog inh | YB-1 expression | MITF inh | PD-1 reverse act
Nc1ncnc2c1c(I)cn2C1OC(CO)C(O)C1O (stereo unspecified) | 44.0 | -2.86 | 87.6* | /
O=C(N/N=C/c1ccc(S(=O)(=O)O)o1)c1ccccc1O | / | -0.000921 | / | /
CCN1/C(=C\C(=S)Nc2ccccc2)Sc2ccccc21 | -114.8 | -0.0835 | -4.2 | 0.2
N#CC(C#N)=C(N)/C(C#N)=C/c1cc(O)c(O)c(O)c1 | 76.2* | 0.0997 | -9.5 | -0.7
Cc1nc(S(=O)(=O)NC2CCN(Cc3ccc(OCCO)cc3)CC2)cn1C | / | -0.521 | / | /
CSc1ccc2c(c1)C(N1CCN(C)CC1)Cc1ccccc1S2 (stereo unspecified) | 70.3* | 0.0113 | -15.6 | -0.8
C[C@@H]1CCCCO[C@@H](CN(C)C(=O)C2CCCCC2)[C@@H](C)CN([C@H](C)CO)C(=O)c2cc(NC(=O)Nc3ccc(C(F)(F)F)cc3)ccc2O1 | 35.3 | 0.00148 | 22.5 | /
C[C@H](CO)N1C[C@H](C)[C@@H](CN(C)S(=O)(=O)c2ccc(Cl)cc2)Oc2c(NC(=O)C3CCCCC3)cccc2C1=O | -20.3 | 0.398 | -4.0 | 0.5
C[C@@H]1CN([C@H](C)CO)C(=O)c2cccc(NC(=O)Nc3ccc(F)cc3)c2O[C@H]1CN(C)S(=O)(=O)c1ccccc1 | -4.8 | 0.022 | 11.1 | -2.3
O=c1c2ccccc2nc(/C=C/c2cc(Br)ccc2O)n1CCCO | / | / | 101.9* | -7.0
C[C@@H]1CN([C@H](C)CO)C(=O)c2cccc(NC(=O)c3ccncc3)c2O[C@H]1CN(C)C | -23.2 | 0.3 | -3.6 | -0.8
Cc1cccc(C(=O)NN(c2ccccc2)c2ccccc2)c1 | 94.9* | -0.0566 | 2.7 | -0.5
CC1(C)CC[C@]2(C(=O)O)CC[C@]3(C)C(=CCC4[C@@]5(C)CC[C@H](O[C@@H]6OC[C@H](O)[C@H](O)[C@H]6O)[C@@](C)(CO)C5CC[C@]43C)C2C1 (stereo partly specified) | 79.3* | -0.764 | 15.7 | -8.3
C/C=C(\C)C(=O)O[C@H]1[C@H](OC(C)=O)[C@@]2(CO)C(CC1(C)C)C1=CCC3[C@@]4(C)CC[C@H](O[C@@H]5O[C@H](C(=O)O)[C@@H](O)[C@H](O[C@@H]6O[C@H](CO)[C@H](O)[C@H](O)[C@H]6O[C@@H]6O[C@@H](C)[C@H](O)[C@@H](O)[C@H]6O)[C@H]5O[C@@H]5O[C@H](CO)[C@@H](O)[C@H](O)[C@H]5O)C(C)(C)C4CC[C@@]3(C)[C@]1(C)C[C@H]2O (stereo partly specified) | 111.2* | 0.533 | / | /
COc1ccc2c(c1)c(C(=O)ON1C(=O)CCC1=O)c(C)n2C1CC1 | 9.0 | 3.76* | -24.7 | -0.5
C[C@@H]1CN([C@H](C)CO)C(=O)c2cccc(NC(=O)Nc3ccc(C(F)(F)F)cc3)c2O[C@@H]1CN(C)S(=O)(=O)c1ccc(Cl)cc1 | 3.8 | -1.01 | 66.2 | -6.7
COc1ccc2c(c1OC)C(=O)N1c3ccccc3N=C(c3ccc(Br)cc3)CC21 (stereo unspecified) | 13.7 | 9.64* | 4.3 | -1.5
C[C@@H]1CCCCO[C@H](CN(C)C(=O)Nc2cccc3ccccc23)[C@@H](C)CN([C@H](C)CO)C(=O)c2cc(NS(=O)(=O)c3ccc(Cl)cc3)ccc2O1 | 25.8 | 14.9* | 16.9 | -3.7
Cc1ccc(S(=O)(=O)N(C)C[C@H]2OCCCC[C@@H](C)Oc3ccc(NC(=O)NC(C)C)cc3C(=O)N([C@H](C)CO)C[C@@H]2C)cc1 | 11.1 | -0.154 | -0.5 | /
Cc1ccc(S(=O)(=O)Nc2cccc3c2O[C@@H](CN(C)Cc2ccc(Cl)c(Cl)c2)[C@@H](C)CN([C@H](C)CO)C3=O)cc1 | 113.2* | -0.202 | 60.0 | -5.4
NC(=Nc1ccccc1)NC(=O)c1nc(Cl)c(N)nc1N | 12.5 | -0.107 | -84.2 | /
Cc1cc(SCC(=O)NN)c(C)cc1Cl | -4.0 | 0.24 | -5.1 | 1.0
C=C(C)C(=O)O[C@H]1[C@H]2C(=C)C(=O)O[C@@H]2C[C@@H](C)/C=C/C(=O)[C@](C)(O)[C@@H]1OC(C)=O | -9.9 | -1.15 | 89.8* | -13.5
C[C@H](CO)N1C[C@H](C)[C@H](CN(C)Cc2ccc(Cl)c(Cl)c2)Oc2ccc(NC(=O)c3ccncc3)cc2C1=O | 85.7* | -0.071 | 14.7 | -2.2
CC(C)NC(=O)Nc1ccc2c(c1)CC(=O)N([C@@H](C)CO)C[C@H](C)[C@@H](CN(C)C(=O)Nc1ccc3c(c1)OCO3)O2 | 21.3 | -0.768 | 8.7 | -0.2
SMILES | Hedgehog inh | YB-1 expression | MITF inh | PD-1 reverse act
C[C@H]1CN([C@@H](C)CO)C(=O)Cc2cc(NC(=O)C3CCCCC3)ccc2O[C@H]1CN(C)CC1CCCCC1 | 26.7 | -0.457 | -10.6 | -1.1
C[C@@H]1O[C@@H](O[C@H]2[C@H](O)[C@@H](O)[C@H](O[C@H]3[C@H](O[C@H]4CC[C@@]5(C)C(=CC[C@H]6C7C[C@@H]8O[C@]9(CC[C@@](C)(CO[C@@H]%10O[C@H](CO)[C@@H](O)[C@H](O)[C@H]%10O)O9)[C@H](C)C8[C@@]7(C)CCC65)C4)O[C@H](CO)[C@@H](O)[C@@H]3O)O[C@@H]2CO)[C@H](O)[C@H](O)[C@H]1O (stereo partly specified) | 97.2* | 0.148 | / | /
C[C@H](CO)N1C[C@H](C)[C@H](CN(C)C(=O)Nc2ccc(C(F)(F)F)cc2)Oc2c(cccc2N(C)C)C1=O | -34.2 | 0.0341 | 13.8 | -1.6
Cc1ccc(S(=O)(=O)Nc2cccc3c2O[C@H](CN(C)Cc2ccc(Cl)c(Cl)c2)[C@H](C)CN([C@@H](C)CO)C3=O)cc1 | 17.2 | -0.0264 | 9.0 | /
Cc1cccc(NC(=O)CC(C(=O)O)N2CCOCC2)c1 (stereo unspecified) | / | / | -1.3 | 1.6
Cc1oc(-c2ccc3c(c2)OCCO3)cc1C(=O)NCC(=O)O | / | / | 86.4* | 0.2
C[C@H](CO)N1C[C@H](C)[C@H](CN(C)S(=O)(=O)c2ccc(Cl)cc2)Oc2c(NC(=O)C3CCCCC3)cccc2C1=O | 102.8* | 0.319 | 9.0 | -0.4
C[C@@H]1O[C@@H](O[C@H]2[C@H](O)[C@@H](O[C@@H]3O[C@H](CO)[C@@H](O)[C@H](O)[C@H]3O)[C@H](O[C@H]3CC[C@@]4(C)C(=CC[C@@H]5C4CC[C@@]4(C)C5C[C@@H]5O[C@]6(CC[C@@](C)(CO)O6)[C@@H](C)[C@@H]54)C3)O[C@@H]2CO)[C@H](O)[C@H](O)[C@H]1O (stereo partly specified) | -1.3 | -0.529 | -1.2 | 0.9
CCOC(=O)c1cnc2ccc(F)cc2c1NCc1ccco1 | / | / | -13.8 | -4.6
Cc1oc2c(c1C(=O)NCCCn1ccnc1)C(=O)c1ccccc1C2=O | 110.2* | 0.225 | 65.7 | -5.4
OC(Cc1cccnc1)(c1ccccc1)c1ccccc1 | 70.6* | -0.7 | 26.9 | -0.7
COc1ccc(CC(=O)Nc2cccc(-c3nnc(-c4ccc(C)cc4)o3)c2)cc1OC | / | / | 100.9* | 1.1
N#Cc1cccc(CSc2nnc(SCc3cccc(C#N)c3)s2)c1 | 67.8* | 0.384 | 21.0 | 0.7
N#C/C(=C\c1ccc(O)c(O)c1)C(=O)NCCCc1ccccc1 | 86.1* | 0.391 | 2.5 | -1.6
C[C@@H]1CN([C@H](C)CO)C(=O)c2cccc(NS(=O)(=O)c3ccc(Cl)cc3)c2O[C@@H]1CN(C)Cc1ccc(C(=O)Nc2ccccc2N)cc1 | / | 0.135 | -0.1 | -3.1
c1ccc(-c2cnc3nonc3n2)cc1 | 82.4* | 0.134 | 79.8 | -5.0
NC(=NCc1ccccc1)NC(=O)c1nc(Cl)c(N)nc1N | 68.8*! | -0.0727 | 8.6 | 1.8
